This is an account of results in PubChem BioAssay (EPA / NIEHS).

Activity calls are given as the source filed them. Rule for the calls: active = hit-call score of the fitted dose curve at least 0.9, where 1 is the maximum; inactive = score below 0.9.

Read-out in experiment [1]: Matrix Metallopeptidase 1 (MMP1), MMP1 (gene 4312)
Briefly: BSK_BE3C_MMP1: BioMAP Diversity Plus: BE3C Assay for Matrix Metallopeptidase 1 (MMP1) Biomarker Activity (AID 2283024). The conditions noted are these: primary human bronchial epithelial cells; actives raise or lower the signal. In outline: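 ELISA measurement of MMP-1 after 24 h compound exposure of primary human bronchial epithelial cells. Changes in either direction fitted relative to DMSO; parallel SRB staining checked overt cytotoxicity.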

Experiment [2] is described as follows: BSK_4H_SRB: Viability Assessment in the BioMAP Diversity Plus: 4H Assay (AID 2283027).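 For AC50: curves fitted both ways versus DMSO so AC50 may be loss or gain.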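 Note: cells exposed to compound for 24 h before staining.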 As to conditions: primary human endothelial cells (HUVEC). In outline: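 Cytotoxicity read-out in primary human endothelial cells: after 24 h compound exposure, cells were TCA-fixed (10%), stained with 0.1% SRB and absorbance taken at 560 nm. Values fitted in both directions relative to DMSO.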

The nature of experiment [3]: BSK_BE3C_SRB: Viability Assessment in the BioMAP Diversity Plus: BE3C Assay (AID 2283028).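 For AC50: fitted both ways so AC50 may mark signal gain or loss versus DMSO.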 The conditions noted are these: primary human bronchial epithelial cells. In outline: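 Cytotoxicity read-out: SRB (0.1%) staining of TCA-fixed (10%) human lung bronchial epithelial cells, absorbance 560 nm, 24 h post-dosing. Curves fitted both directions relative to DMSO.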
Read-out in experiment [4]: Thrombomodulin, THBD (gene 7056)
Nature of the experiment: BSK_3C_Thrombomodulin: BioMAP Diversity Plus: 3C Assay for Thrombomodulin Biomarker Activity (AID 2283029). As to conditions: primary human endothelial cells (HUVEC); actives raise or lower the signal. In outline: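 ELISA measurement of thrombomodulin on HUVEC surface 24 h after chemical dosing; activity fitted in both directions relative to DMSO vehicle.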

Read-out in experiment [5]: Urokinase-type plasminogen activator receptor (uPAR), PLAUR (gene 5329)
Briefly: BSK_4H_uPAR: BioMAP Diversity Plus: 4H Assay for Urokinase-type plasminogen activator receptor (uPAR) Biomarker Activity (AID 2283030). The conditions noted are these: primary human endothelial cells (HUVEC); actives raise or lower the signal. In outline: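 uPAR level read by ELISA on HUVEC cultures (BioMAP 4H) 24 h post-dosing, analyzed for gain or loss relative to DMSO. Parallel SRB staining assessed overt cytotoxicity.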

Read-out in experiment [6]: Vascular endothelial growth factor receptor 2 (Homo sapiens) (UniProt P35968)
Briefly: BSK_4H_VEGFRII: BioMAP Diversity Plus: 4H Assay for Vascular endothelial growth factor receptor 2 (VEGFR2) Biomarker Activity (AID 2283031).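 For AC50: cell-surface VEGFR2 protein level quantified by ELISA.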 As to conditions: primary human endothelial cells (HUVEC); actives raise or lower the signal. In outline:
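Measured by ELISA after 24 h of compound treatment: VEGFR2 on primary human umbilical vein endothelial cells, fitted in both directions relative to DMSO. Parallel cultures received SRB staining (560 nm) for overt cytotoxicity.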

Read-out in experiment [7]: Human Leukocyte Antigen - DR isotype (HLADR), HLA-DRA (gene 3122)
Nature of the experiment: BSK_BE3C_HLADR: BioMAP Diversity Plus: BE3C Assay for Human Leukocyte Antigen - DR isotype (HLADR) Biomarker Activity (AID 2283032). As to conditions: primary human bronchial epithelial cells; actives raise or lower the signal. In outline:
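Cell-surface HLA-DR ELISA readout at 24 h after dosing in the BE3C primary human lung bronchial epithelial system; gain or loss of signal against DMSO, with parallel sulforhodamine B staining of total protein for overt cytotoxicity.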

Read-out in experiment [8]: Vascular cell adhesion molecule 1 (VCAM1), VCAM1 (gene 7412)
Nature of the experiment: BSK_4H_VCAM1: BioMAP Diversity Plus: 4H Assay for Vascular cell adhesion molecule 1 (VCAM1) Biomarker Activity (AID 2283033).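 For outcome: cell-surface VCAM-1 protein measured by ELISA.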 The conditions noted are these: primary human endothelial cells (HUVEC); actives raise or lower the signal. In outline:
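VCAM-1 ELISA read 24 h after chemical dosing of HUVEC in the BioMAP 4H system, with gain or loss of signal fitted relative to DMSO. Parallel SRB staining (560 nm) checked overt cytotoxicity.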

Read-out in experiment [9]: Interferon-gamma inducible Protein 10 (IP10), CXCL10 (gene 3627)
Nature of the experiment: BSK_BE3C_IP10: BioMAP Diversity Plus: BE3C Assay for Interferon-gamma inducible Protein 10 (IP10) Biomarker Activity (AID 2283034). The conditions noted are these: primary human bronchial epithelial cells; actives raise or lower the signal. In outline:
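IP-10 quantified by ELISA in human primary bronchial epithelial cell cultures at 24 hours post-dosing. Gain or loss of signal fitted relative to DMSO; parallel SRB staining assessed overt cytotoxicity.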

Read-out in experiment [10]: Monokine induced gamma interferon (MIG), CXCL9 (gene 4283)
Briefly: BSK_BE3C_MIG: BioMAP Diversity Plus: BE3C Assay for Monokine induced gamma interferon (MIG) Biomarker Activity (AID 2283035). As to conditions: primary human bronchial epithelial cells; actives raise or lower the signal. In outline:
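ELISA quantified MIG after 24 h exposure of primary bronchial epithelial cultures, analysed in both directions relative to DMSO. Cytotoxicity tracked in parallel cultures by sulforhodamine B staining.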

Read-out in experiment [11]: Plasminogen activator inhibitor-1 (PAI1), SERPINE1 (gene 5054)
Briefly: BSK_BE3C_PAI1: BioMAP Diversity Plus: BE3C Assay for Plasminogen activator inhibitor-1 (PAI1) Biomarker Activity (AID 2283037). As to conditions: primary human bronchial epithelial cells; actives raise or lower the signal. In outline: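 PAI-1 was measured by ELISA in human primary bronchial epithelial cultures 24 h after chemical dosing, with cytotoxicity checked by SRB total-protein staining in parallel cultures. Activity was fitted in both directions relative to DMSO.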

Read-out in experiment [12]: urokinase plasminogen activator (uPA), PLAU (gene 5328)
Nature of the experiment: BSK_BE3C_uPA: BioMAP Diversity Plus: BE3C Assay for urokinase plasminogen activator (uPA) Biomarker Activity (AID 2283038).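 For outcome: uPA protein level quantified by ELISA in cell cultures; uPA read one day after compound addition.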 As to conditions: primary human bronchial epithelial cells; actives raise or lower the signal. In outline: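 ELISA for uPA on human primary bronchial epithelial cultures 24 h post-treatment, gain or loss against DMSO. Parallel SRB staining (0.1% after 10% TCA fixation, 560 nm) assessed overt cytotoxicity.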

Read-out in experiment [13]: Urokinase-type plasminogen activator receptor (uPAR), PLAUR (gene 5329)
Briefly: BSK_BE3C_uPAR: BioMAP Diversity Plus: BE3C Assay for Urokinase-type plasminogen activator receptor (uPAR) Biomarker Activity (AID 2283039).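 For outcome: cells exposed to compound for one day before measurement.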 The conditions noted are these: primary human bronchial epithelial cells; actives raise or lower the signal. In outline:
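uPAR levels were measured by ELISA after 24 h compound treatment of primary human bronchial epithelial cells, fitted in both directions relative to DMSO. Parallel SRB staining served as the cytotoxicity read-out.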

Read-out in experiment [14]: Interleukin-6 (IL6), IL6 (gene 3569)
Nature of the experiment: BSK_CASM3C_IL6: BioMAP Diversity Plus: CASM3C Assay for Interleukin-6 (IL6) Biomarker Activity for (AID 2283040). As to conditions: primary human coronary artery smooth muscle cells; actives raise or lower the signal.

Read-out in experiment [15]: Interleukin-8 (IL8), CXCL8 (gene 3576)
Briefly: BSK_CASM3C_IL8: BioMAP Diversity Plus: CASM3C Assay for Interleukin-8 (IL8) Biomarker Activity (AID 2283042).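 Note: IL-8 protein level quantified by ELISA.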 The conditions noted are these: primary human coronary artery smooth muscle cells; actives raise or lower the signal.

Read-out in experiment [16]: Human Leukocyte Antigen - DR isotype (HLADR), HLA-DRA (gene 3122)
Briefly: BSK_CASM3C_HLADR: BioMAP Diversity Plus: CASM3C Assay for Human Leukocyte Antigen - DR isotype (HLADR) Biomarker Activity (AID 2283043).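 Note: cell-surface HLA-DR protein level quantified by ELISA.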 The conditions noted are these: primary human coronary artery smooth muscle cells; actives raise or lower the signal.

Read-out in experiment [17]: Monocyte Chemoattractant Protein-1 (MCP1), CCL2 (gene 6347)
Nature of the experiment: BSK_CASM3C_MCP1: BioMAP Diversity Plus: CASM3C Assay for Monocyte Chemoattractant Protein-1 (MCP1) Biomarker Activity (AID 2283046).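 Note: MCP-1 level quantified by ELISA 24 h after dosing.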 As to conditions: primary human coronary artery smooth muscle cells; actives raise or lower the signal.

Experiment [18] is described as follows: BSK_CASM3C_Proliferation: Cell Proliferation Assessment in the BioMAP Diversity Plus: CASM3C Assay (AID 2283047).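 Note: sulforhodamine B total protein stain as relative cell number at 560 nm; sub-confluent cells exposed 48 h before staining; fitted both ways against DMSO so gain or loss of cell number.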 As to conditions: primary human coronary artery smooth muscle cells.
Read-out in experiment [19]: Monokine induced gamma interferon (MIG), CXCL9 (gene 4283)
Briefly: BSK_CASM3C_MIG: BioMAP Diversity Plus: CASM3C Assay for Monokine induced gamma interferon (MIG) Biomarker Activity (AID 2283048).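 Note: MIG protein level measured by ELISA.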 As to conditions: primary human coronary artery smooth muscle cells; actives raise or lower the signal.

Read-out in experiment [20]: Thrombomodulin, THBD (gene 7056)
Briefly: BSK_CASM3C_Thrombomodulin: BioMAP Diversity Plus: CASM3C Assay for Thrombomodulin Biomarker Activity (AID 2283051).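 Note: thrombomodulin protein level measured by ELISA 24 h after dosing.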 As to conditions: primary human coronary artery smooth muscle cells; actives raise or lower the signal.

Regarding `Oc1cccc2ccccc12`, the outcome in experiment [1], in experiment [2], in experiment [3], in experiment [4], in experiment [5] and in experiment [6] was inactive. Besides, the outcome in experiment [7], in experiment [8], in [9], in experiment [10], in experiment [11] and in experiment [12] was inactive. The outcome in [13], in [14], in experiment [15], in experiment [16], in experiment [17] and in experiment [18] was inactive. Further, the result in experiment [19] was inactive. Also, the AC50 in experiment [20] was 5.22 µM (active).

`CC[N+](CC)(CC(=O)Nc1c(C)cccc1C)Cc1ccccc1` (tested in a mixture with another compound): the outcome in experiment [1], in experiment [2], in experiment [3], in experiment [4], in experiment [5] and in experiment [6] was inactive. Besides, the result in [7], in experiment [8], in experiment [9], in experiment [10], in experiment [11] and in experiment [12] was inactive. Further, the outcome in [13], in [14], in [15], in [16], in experiment [17] and in experiment [18] was inactive. The outcome in experiment [19] and in [20] was inactive.

Take `Sc1nc2ccccc2s1`: the result in [1], in [2], in experiment [3], in experiment [4], in experiment [5] and in experiment [6] was inactive. Further, the result in [7], in [8], in experiment [9], in experiment [10], in experiment [11] and in experiment [12] was inactive. Moreover, the outcome in experiment [13], in experiment [14], in experiment [15], in [16], in [17] and in experiment [18] was inactive. Also, the outcome in experiment [19] and in experiment [20] was inactive.

For the molecule `CC(C)CC(=O)CC(C)CC(C)C` (stereo not given), the AC50 in experiment [1] was 20 µM (active); in [2] it was 33.7 µM (active); in experiment [4], 20 µM (active); in experiment [5], 30.9 µM (active); in [6], 32.6 µM (active); in experiment [7], 36 µM (active). The AC50 in experiment [8] was 39.2 µM (active); in experiment [9], 36.9 µM (active); in [10], 34.6 µM (active); in experiment [11] it was 37.4 µM (active); in experiment [13] it was 34.9 µM (active); in experiment [14], 20 µM (active). Further, the AC50 in [16] is 27.3 µM (active); in [17] it was 34 µM (active); in experiment [18] it was 32 µM (active); in experiment [19] it was 32.1 µM (active). The result in experiment [3], in experiment [12], in experiment [15] and in [20] was inactive.

As for `CCCCCCCCCC/C=C/C1CC(=O)OC1=O` (stereo not given), the outcome in [1], in [2], in [3], in experiment [4], in experiment [5] and in experiment [6] was inactive. Besides, the outcome in experiment [8], in experiment [10], in experiment [12], in experiment [13], in [14] and in experiment [15] was inactive. The outcome in experiment [16], in [17], in experiment [18], in experiment [19] and in [20] was inactive. Further, the AC50 in experiment [7] is 20 µM (active); in experiment [9], 18.4 µM (active); in experiment [11], 20 µM (active).

On to `CN(C)Cc1cc(C(C)(C)C)c(O)c(C(C)(C)C)c1`, for which the outcome in [1], in [2], in [3], in experiment [4], in experiment [5] and in [6] was inactive. For the same molecule, the result in experiment [7], in experiment [8], in experiment [9], in [10], in experiment [11] and in experiment [12] was inactive. The result in [13], in experiment [14], in experiment [15], in experiment [16], in experiment [17] and in experiment [18] was inactive. Further, the outcome in experiment [19] and in [20] was inactive.

With `CCCCCCCCCCCCCCCCCC[N+](C)(C)C`, the AC50 in experiment [1] is 6.82 µM (active); in experiment [2] it was 1.34 µM (active); in experiment [3], 3.49 µM (active); in experiment [4] it was 2.9 µM (active); in [6], 1.23 µM (active); in experiment [7], 2.52 µM (active). The AC50 in experiment [8] is 1.42 µM (active); in [9] it was 2.69 µM (active); in [10], 3.82 µM (active); in experiment [12], 7.3 µM (active); in experiment [14], 8.51 µM (active); in experiment [15], 9.19 µM (active). Further, the AC50 in experiment [16] was 3.33 µM (active); in experiment [17], 3.5 µM (active); in experiment [18], 2.09 µM (active); in experiment [19], 9.22 µM (active). Also, the outcome in experiment [5], in experiment [11], in [13] and in experiment [20] was inactive.

In the case of `O=C(C(=O)c1ccccc1)c1ccccc1`, the AC50 in experiment [1] is 0.048 µM (active). The outcome in experiment [2], in [3], in experiment [4], in experiment [5], in [6] and in experiment [7] was inactive. The outcome in [8], in experiment [9], in [10], in experiment [11], in experiment [12] and in [13] was inactive. Further, the result in experiment [14], in experiment [15], in [16], in [17], in experiment [18] and in experiment [19] was inactive. For the same molecule, the result in experiment [20] was inactive.
